Experimental data: PubChem BioAssay (NCI)
This is part of a sample that, as a whole, favours compounds with a hit. Of some 83,000 tested, about 20% had one in any assay.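 Each cell line was grown in a 96-well plate and treated with one concentration of compound for 48 hours. Values below 10 were considered active.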 Calls of active or inactive are those of the source.

Assays:
Assay in all cases: NCI-60 one-dose screen, 48 h (100 = growth as untreated, 0 = no growth, -100 = all killed)
Conditions in all cases: 10 µM
T-47D breast = system: T-47D breast
BT-549 breast = system: BT-549 breast
MDA-MB-435 melanoma = system: MDA-MB-435 melanoma
SW-620 colon = system: SW-620 colon
MCF7 breast = system: MCF7 breast
HCT-116 colon = system: HCT-116 colon
HCC-2998 colon = system: HCC-2998 colon
KM12 colon = system: KM12 colon
MDA-MB-468 breast = system: MDA-MB-468 breast

Measured: growth

O=C1Nc2cc(Cl)ccc2/C1=C/c1cccc(OCc2ccc(Br)cc2F)c1
active: T-47D breast 9.72% | MDA-MB-435 melanoma -64.4% | MCF7 breast 5.38% | HCT-116 colon 1.63% | KM12 colon 1.67% | MDA-MB-468 breast -9.05%
inactive: BT-549 breast 10.5% | SW-620 colon 19.5% | HCC-2998 colon 26%

CN1CCN(c2ccc(Nc3nc(NCCCNC(=O)C4CCCCC4)c4sccc4n3)cc2)CC1
inactive: T-47D breast 36.6% | BT-549 breast 69.1% | MDA-MB-435 melanoma 34% | SW-620 colon 40% | MCF7 breast 23.1% | HCT-116 colon 30.8% | HCC-2998 colon 59.5% | KM12 colon 63.7% | MDA-MB-468 breast 49.1%

Clc1ccc2c(N/N=C/c3c[nH]c4ccc(Br)cc34)ccnc2c1
active: T-47D breast -54.6% | BT-549 breast -79.5% | MDA-MB-435 melanoma -77.3% | SW-620 colon 2.03% | MCF7 breast -56.8% | HCT-116 colon -10.3% | HCC-2998 colon -92.5% | KM12 colon -81.7% | MDA-MB-468 breast -94.2%

O=C(CSc1nnc(-c2ccc3nc(-c4ccc(Cl)cc4)[nH]c3c2)o1)Nc1ccc(Cl)cc1
active: BT-549 breast -65.1% | MDA-MB-435 melanoma -65.8% | SW-620 colon -69.9% | MCF7 breast -72.7% | HCT-116 colon -48.9% | KM12 colon -12.8% | MDA-MB-468 breast -48.4%
inactive: T-47D breast 28% | HCC-2998 colon 18.5%

CC(C)(C)c1ccc(NCc2cn(-c3ccc(C(=O)O)cc3)nc2-c2ccc(C#N)cc2)cc1
active: BT-549 breast -2.13% | MCF7 breast 6.04% | HCT-116 colon -13.9% | HCC-2998 colon -66.6% | KM12 colon -38.3%
inactive: T-47D breast 21.4% | MDA-MB-435 melanoma 34% | SW-620 colon 32.2% | MDA-MB-468 breast 19%

O=c1[nH]c2ccccc2cc1CSc1ccc(Nc2nccc(-c3ccc4c(c3)OCO4)n2)cc1
inactive: T-47D breast 75.5% | BT-549 breast 65.5% | MDA-MB-435 melanoma 93.6% | SW-620 colon 80.6% | MCF7 breast 56% | HCT-116 colon 84.1% | HCC-2998 colon 95.5% | KM12 colon 74.2% | MDA-MB-468 breast 72.5%

Cc1noc2c(Cc3ccc([N+](=O)[O-])cc3)nn(CC(=O)N/N=C/c3ccc(Br)cc3)c(=O)c12
inactive: T-47D breast 62% | BT-549 breast 94.3% | MDA-MB-435 melanoma 92.3% | SW-620 colon 97.4% | MCF7 breast 68.4% | HCT-116 colon 64.4% | HCC-2998 colon 91.9% | KM12 colon 84.2% | MDA-MB-468 breast 95.3%

O=C(c1ccc(Cl)cc1)C1[C@H](c2ccc(Br)cc2)[C@@H](c2ccccc2)NC12C(=O)Nc1ccccc12 (some centres not stated)
inactive: HCT-116 colon 10.7%
active: T-47D breast 1.59% | BT-549 breast -9.62% | MDA-MB-435 melanoma -46.5% | SW-620 colon 3.46% | MCF7 breast -4.24% | HCC-2998 colon -39.3% | KM12 colon -3.73% | MDA-MB-468 breast -6.54%

O=C(CNc1nc(-c2ccccc2)cs1)Nc1ccccc1
active: T-47D breast -15.3% | BT-549 breast -57.7% | MDA-MB-435 melanoma -3.84% | SW-620 colon -38.6% | MCF7 breast -59.7% | HCT-116 colon 3.71% | HCC-2998 colon -94.9% | KM12 colon 2.41% | MDA-MB-468 breast -78%

CC1(C)CC[C@]23CC[C@]4(C)[C@H](CC[C@@H]5[C@@]6(C)CC[C@H](N)C(C)(C)[C@@H]6CC[C@]54C)[C@H]2[C@H]1OC3=O
active: T-47D breast -78.2% | BT-549 breast -97.7% | MDA-MB-435 melanoma -96.2% | SW-620 colon -73.7% | MCF7 breast -80.1% | HCT-116 colon -98.9% | HCC-2998 colon -92.2% | KM12 colon -86.6% | MDA-MB-468 breast -95.6%

Cn1cc(/C=N/Nc2cccc(Cl)n2)c2ccccc21
active: MDA-MB-468 breast -1.15%
inactive: T-47D breast 47.2% | BT-549 breast 43.4% | MDA-MB-435 melanoma 10.7% | SW-620 colon 65.9% | MCF7 breast 35.9% | HCT-116 colon 33.3% | HCC-2998 colon 48.5% | KM12 colon 33.1%

Cc1noc2c(Cc3ccccc3)nn(CC(=O)N/N=C/c3ccc(F)cc3)c(=O)c12
inactive: T-47D breast 12.6% | BT-549 breast 64.1% | MDA-MB-435 melanoma 71.1% | SW-620 colon 79.9% | MCF7 breast 61.7% | HCT-116 colon 35% | HCC-2998 colon 67.1% | KM12 colon 86.2% | MDA-MB-468 breast 85.4%

CCN1CCN(Cc2ccc(C(=O)Nc3cccc(-c4cn(-c5ccc6oc(=O)ccc6c5)nn4)c3)cc2C(F)(F)F)CC1
inactive: T-47D breast 82.9%
active: BT-549 breast -79.2% | MDA-MB-435 melanoma -100% | SW-620 colon -100% | MCF7 breast -100% | HCT-116 colon -100% | HCC-2998 colon -100% | KM12 colon -100% | MDA-MB-468 breast -82.4%

O=C(NO)c1ccc(CNC(=O)[C@H]2Cc3c([nH]c4ccccc34)[C@H](c3ccc(Cl)cc3)N2)cc1
active: T-47D breast -2.39% | MDA-MB-435 melanoma 4.26% | SW-620 colon -51.6% | MCF7 breast 3% | HCT-116 colon 1.03% | HCC-2998 colon -53.2% | MDA-MB-468 breast -33.5%
inactive: BT-549 breast 26.9% | KM12 colon 19.6%

CO[C@@H]1CSS[C@H]1Cn1nc(-c2ccc(Oc3ccccc3)cc2)c2c(N)ncnc21
inactive: T-47D breast 17.8% | BT-549 breast 63.8% | MDA-MB-435 melanoma 17.3% | SW-620 colon 96.7% | MCF7 breast 30.7% | HCT-116 colon 31.7% | HCC-2998 colon 91.6% | KM12 colon 60% | MDA-MB-468 breast 11.6%

O=C(N=Nc1c(O)[nH]c2ccc(Br)cc12)c1ccc2nc(-c3ccccc3)[nH]c2c1
active: T-47D breast -67.4% | BT-549 breast -71% | MDA-MB-435 melanoma -88.9% | SW-620 colon -60% | MCF7 breast -53.4% | HCT-116 colon -28.3% | HCC-2998 colon -78% | KM12 colon 2.92% | MDA-MB-468 breast -85.8%

NC1=NC(c2ccccc2Cl)N=C(Nc2nn[nH]n2)N1 (configuration not stated)
inactive: T-47D breast 99.1% | BT-549 breast 107% | MDA-MB-435 melanoma 102% | SW-620 colon 106% | MCF7 breast 93.3% | HCT-116 colon 103% | HCC-2998 colon 104% | KM12 colon 100% | MDA-MB-468 breast 103%

CN1CCO/C1=C(/NC(=O)c1ccc(Cl)cc1)[P+](c1ccccc1)(c1ccccc1)c1ccccc1
inactive: T-47D breast 66% | BT-549 breast 90.1% | MDA-MB-435 melanoma 66.7% | SW-620 colon 97.1% | MCF7 breast 62.9% | HCT-116 colon 45.9% | HCC-2998 colon 89.1% | KM12 colon 64.5%
active: MDA-MB-468 breast -19.6%
